# Source: PubChem (several laboratories)
# PKD1 inh: inhibitors of human PKD1 kinase; PKD1 kinase fluorescence polarization assay; inhibition, % (test concentration not listed); hit rate 0.056% among 200,000; AID 797; in the data active = inhibition above about 50%
# UBC9 SUMO inh: blocks human SUMOylation mediated by UBC9; HTRF SUMOylation assay, SAE1/SAE2 + UBC9, in vitro; P63279; inhibition, % at 35 µM; hit rate 0.36% among 290,000; in the data active = inhibition above about 50%, passing the limit was not always enough
# Target sequence (P63279 whole entry, looked up): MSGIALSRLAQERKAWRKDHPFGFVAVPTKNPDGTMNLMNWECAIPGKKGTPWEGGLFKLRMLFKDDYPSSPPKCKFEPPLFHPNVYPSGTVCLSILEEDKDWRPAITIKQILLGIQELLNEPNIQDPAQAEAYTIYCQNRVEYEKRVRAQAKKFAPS
# Redox H2O2 prof: compounds producing H2O2 with reducing agent – biochemical, NIH compound library profiling, artefact control for MLSCN library redox annotation, primary screen | hit rate 0.03% among 200,000 | DTT-dependent redox cycling H2O2, phenol red/HRP absorbance; 100% = 100 µM peroxide control, 0% = buffer | activation, % at 10 µM;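 active = activation of at least 50% relative to the plate's high and low controls in the primary single-dose screen; inactive = activation below 50%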;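 also: compound incubated with DTT at 0.8 mM final as the reducing agent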
# Furin inhibitor: human furin inhibition; P09958; purified furin, fluorogenic substrate cleavage; inhibition, % at 20 µM or 30 µM; hit rate 0.061% among 220,000; in the data active = inhibition above about 25%
# p97 inhibitor: inhibitors of human p97 ATPase; P55072; inhibition, % at 8 µM; hit rate 0.42% among 220,000; AID 1481; recombinant p97 ATPase, Kinase-Glo ATP luminescence, 3 h; in the data active = inhibition above about 15%;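 also: 0% = DMSO vehicle and 100% = wells lacking enzyme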
# FAS-TE inh: inhibitors of human fatty acid synthase thioesterase domain. recombinant FAS-TE, OMFH fluorogenic substrate, fluorescence endpoint. inhibition, % at 15 µM. hit rate 0.67% among 360,000. AID 602261;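 active = compounds whose normalised, plate-corrected inhibition of enzyme fluorescence in the single-dose primary screen is 50% or more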;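 also: 0% = DMSO with enzyme and 100% = substrate without enzyme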
# DTT redox conf: generates H2O2 by DTT-dependent redox cycling, confirmed in dose response | hit rate 40% among 60 | shares compounds with Redox H2O2 prof | phenol red-HRP absorbance | EC50, µM;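 active = EC50 under a set limit for hydrogen peroxide production with the reducing agent DTT present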
# p97 confirm: human p97 ATPase inhibition, confirmation; AID 1517; shares compounds with p97 inhibitor; hit rate 44% among 760; inhibition, % at 8 µM; recombinant p97 ATPase, Kinase-Glo ATP luminescence;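 active = percent inhibition of p97 ATPase above a set limit, the primary screen's mean plus 3 SD, cut at about 15% in these data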;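 also: 0% = DMSO wells and 100% = wells lacking p97 protein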
# FAS-TE conf: confirmation of human fatty acid synthase thioesterase inhibitors; recombinant FAS-TE, OMFH fluorogenic substrate, fluorescence; shares compounds with FAS-TE inh; inhibition, % at 15 µM; hit rate 45% among 2,300;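 active = compounds inhibiting the enzyme by at least 50% at 15 µM in any one of the replicates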;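 also: 0% = enzyme with DMSO only and 100% = wells lacking enzyme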
# An asterisk follows results filed as active; . = no result shown. Compounds with a hit are over-represented: about 1.2% of the library has one in this group of screens.
SMILES,PKD1 inh,UBC9 SUMO inh,Redox H2O2 prof,Furin inhibitor,p97 inhibitor,FAS-TE inh,p97 confirm,others
C[N+]1(C)CCC(=C2c3ccccc3CC(=O)c3sccc32)CC1,-2,34,0,-14,19*,-9,14,
Cc1ccc(C)c(S(=O)(=O)Nc2cc(SCC(=O)O)c(O)c3ccccc23)c1,2,80,101*,1,6,30,.,DTT redox conf=>50
CCOC(=O)c1c2c(n(C)c1COC)C(=O)C(=O)c1ccc(Br)cc1-2,1,.,343*,-16,5,.,.,DTT redox conf=>50
COc1cccc(NC(=O)C(OC(=O)c2ccc([N+](=O)[O-])o2)c2ccccc2)c1 (configuration not stated),3,-12,92*,1,2,33,.,DTT redox conf=>50
O=C(COC(=O)CSc1ccc([N+](=O)[O-])cc1)NCCC1=CCCCC1,.,.,.,.,.,3,.,
CC1CCc2c(sc3nc(C(C)(C)C)nc(N4CCN(C(=O)CCl)CC4)c23)C1 (configuration not stated),.,-7,.,.,.,41,.,
CCCCn1c(NC(=O)c2ccccc2Cl)c(C#N)c2nc3ccccc3nc21,-10,.,311*,0,29*,34,40*,DTT redox conf=>50
CCOC(=O)COc1ccc2c(C#N)c3ccccn3c2c1,-1,36,0,-15,7,9,.,
O=C(Cc1ccc([N+](=O)[O-])cc1)N1CCc2ccccc2C1,1,-29,0,-27,-1,26,.,
Cc1ccc(-c2nn(-c3ccccc3)cc2NC(=O)CCl)cc1,-6,-5,0,-5,16*,20,29*,
CCOc1ccc(NC(=O)c2ccc(NC(=S)NC3CCCCC3)cc2)cc1,-1,31,0,4,15*,8,9,
Cc1cn([C@H]2C[C@H](O)[C@@H](CNCc3cc(Br)ccc3OCc3ccccc3)O2)c(=O)[nH]c1=O,.,.,.,.,.,-4,.,
O=C(COC(=O)c1ccc([N+](=O)[O-])s1)Nc1ncc(C(F)(F)F)cc1Cl,3,25,86*,-16,3,7,.,DTT redox conf=>50
CCc1nc2c(OCc3cccc(Cl)c3)cccn2c1N(C)C(=O)c1ccncc1,.,.,.,.,.,-4,.,
CSc1ccc(S(=O)(=O)NCC(=O)OCC(=O)N(C)CC(=O)Nc2ccc(F)cc2)cc1[N+](=O)[O-],.,.,.,.,.,4,.,
OC(CNCCC1C=Nc2ccccc21)Cn1c2ccc(Cl)cc2c2cc(Cl)ccc21 (configuration not stated),20,-11,2,-2,26*,-36,26*,
Cc1ccc(S(=O)(=O)/N=C2/C=C(Sc3ncn[nH]3)C(=O)c3ccccc32)cc1,-10,95*,120*,-20,23*,-1,.,DTT redox conf=12*
O=C(O)COc1ccc2c(c1)O/C(=C\c1ccco1)C2=O,.,43,.,.,.,-2,.,
CCOc1cc2c(C#N)c(N3CCCCC3)nc(N)c2c(N)n1,0,96,5,1,2,4,.,
CCCc1nc2c(=O)n(C)c(=O)nc-2n(C)n1,-6,98*,128*,-18,32*,4,29*,DTT redox conf=1.5*
COc1ccc(C(=O)OCCNC(=O)c2c(Cl)nc3ccccn23)cc1,-12,1,2,-13,2,-1,.,
COC(=O)c1sc(-c2ccc(Cl)cc2)cc1NC(=O)/C=C/C(=O)O,.,15,.,-8,18*,4,18*,
O=C(O)c1cc(-c2ccco2)nc2cc3ccccc3cc12,.,26,.,-21,30*,-7,23*,
O=C1C(Nc2ccccc2)=C/C(=N/S(=O)(=O)c2cccs2)c2ccccc21,-8,49,102*,-11,6,44,.,DTT redox conf=>50
CCCCn1c(NS(=O)(=O)c2ccc(C)cc2)c(S(=O)(=O)c2ccccc2)c2nc3ccccc3nc21,2,100*,97*,-6,24*,20,39*,DTT redox conf=>50
SMILES,PKD1 inh,UBC9 SUMO inh,Redox H2O2 prof,Furin inhibitor,p97 inhibitor,FAS-TE inh,p97 confirm,others
N#C/C(=C\c1cn(Cc2ccccc2)c2ccccc12)C(=O)NCc1ccco1,-14,48,0,-1,-4,16,.,
COc1cccc(NC(=O)CN(C)C(=O)/C=C/c2ccc3ccccc3n2)c1,.,.,.,.,.,0,.,
COc1cc(/C=C2/SC(=Nc3ccc(O)cc3)NC2=O)cc(OC)c1O,-3,4,-1,-22,26*,2,20*,
Cc1ccc(N2C(=O)[C@@H]3[C@H](C2=O)[C@H]2C=CC=NN2[C@@H]3C(=O)Nc2ccc(Cl)cc2)cc1,-4,30,-7,-32,2,-7,.,
Cc1c(Br)c(=O)oc2c(Br)c(O)c(O)cc12,7,6,0,-17,24*,16,31*,
Cc1ccc(S(=O)(=O)NN=C(c2ccccc2)c2cccs2)cc1,.,.,.,.,.,10,.,
COc1ccc(CNC(=O)c2ccc(CS(=O)(=O)c3ccc(Br)cc3)o2)cc1,.,6,.,.,.,4,.,
Cc1[nH]c2ccccc2c1/C=N/Nc1cccc(C(=O)O)c1,.,17,.,-25,18*,-2,19*,
Cn1c(CC(=O)Nc2ccc(Cl)c(Cl)c2)n[nH]c1=S,-2,6,-1,-24,1,1,.,
Fc1cccc(NC(=S)NCCc2ccccc2)c1,9,10,0,-10,0,2,.,
O=C(CC1Sc2ncnn2C1=O)Nc1ccccc1 (configuration not stated),-7,17,0,-21,16*,-3,7,
CC[C@@]12C(=O)N(c3cccc(F)c3)C(=O)N1[C@H](c1ccc(OC)cc1)[C@@H]1C(=O)N(C(C)(C)C)C(=O)[C@@H]12,.,.,.,.,.,-4,.,
COc1ccc(-c2nc(-c3ccc(O)cc3O)cs2)cc1OC,6,-8,0,-24,17*,35,19*,
O=C(NCc1ccco1)c1sc(=S)n2c1[nH]c(=O)c1ccccc12,-10,17,0,-9,15*,28,25*,
NC(=O)C1CCN(C2=C(Cl)C(=O)c3ccccc3C2=O)CC1,-3,8,356*,-13,3,52*,.,DTT redox conf=>50;FAS-TE conf=29
O=C1c2ccccc2C(=O)c2c1cccc2N(CCO)CCO,.,-6,.,.,.,-5,.,
O=C(COC(=O)c1ccccc1OCc1ccccc1Cl)NC1CC1,0,-23,88*,-36,-3,6,.,DTT redox conf=>50
Nc1[nH]c(C(=O)c2ccccc2)c(-c2ccccc2C(F)(F)F)c1C(=O)c1cccs1,.,.,.,.,.,1,.,
NNC(=O)CN1CCN(c2ncc(C(F)(F)F)cc2Cl)CC1,-4,1,0,-28,2,-3,.,
Brc1ccc2nc(C3CCCCC3)c(Cc3ccccc3)n2c1,.,.,.,.,.,9,.,
CCC(CNc1cc(OC)cc2cccnc12)NC1CCCCC1 (configuration not stated),.,102*,.,-18,24*,-3,7,
CN(C)S(=O)(=O)c1ccc(N2CCCC2)c(C(=O)Nc2ccc(F)cc2F)c1,.,.,.,.,.,4,.,
COc1ccccc1NC1=C(Cl)C(=O)N(c2ccccc2)C1=O,-7,-13,1,-6,17*,7,27*,
